Screening results deposited in PubChem by several laboratories.
Beta apoptosis: inhibitors of cytokine-induced beta cell apoptosis, primary screen, luminescence | INS-1E cytokine-induced death, ATP luminescence, 48 h; percent of positive-control rescue, neutral wells zero | protection from apoptosis, % (concentration not given with the values) | actives 0.8% (n = 300,000) | AID 435005, 2010;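 active means Every replicate reaches about 75%, or at least half do and their mean reaches it too, limit read from the data; inconclusive means At least half of replicates reach the limit but their mean does not; inactive means Under half of replicates reach the limit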;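 further: 0% = cytokine-treated negative control wells and 100% = positive control rescue; higher means more ATP so stronger rescue from cytokine killing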
PP1 inh: PP1-alpha phosphatase inhibitors, primary screen, counter-screen for PP5 inhibitor project, biochemical, fluorescence, OMFP substrate, single point; actives 0.9% (n = 320,000); AID 2235, 2010; inhibition, % at 6.7 µM; Serine/threonine-protein phosphatase PP1-alpha catalytic subunit (Homo sapiens), P62136; purified PP1alpha;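 active means inhibition above the mean inhibition of all tested compounds plus 3 SD, computed separately for each screening campaign, cut at about 15% in these data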
PP5 inh: PP5 phosphatase inhibitors, primary screen, biochemical, fluorescence; AID 1987, 2009; purified PP5c, OMFP substrate fluorescence; inhibition, % at 6.7 µM; actives 0.18% (n = 320,000);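 active means inhibition above the campaign's mean inhibition across all tested compounds plus 3 SD, cut at about 9.5% in these data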;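 further: 0% = DMSO only and 100% = 100 µM cantharidin control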
Calb FLC: C. albicans growth inhibition with fluconazole, primary screen, CaCi-2 strain, Alamar Blue fluorescence; C. albicans CaCi-2 (fluconazole-resistant clinical isolate) + fluconazole, 48 h; growth inhibition, % (no concentration beside the values); actives 0.57% (n = 300,000); AID 1979, 2009;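 active means growth inhibition above about 58% in most replicates, limit read from the data, passing the limit was not always enough; inconclusive means exactly half the replicates above a set limit; inactive means most replicates below a set limit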;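 further: all wells also contain fluconazole at 8 µg/ml as a sub-toxic cotreatment; 0% = median of DMSO wells and 100% = median of geldanamycin control wells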
Mdm2-MdmX inh: inhibitors of human Mdm2-MdmX association, primary screen, cell-based, luminescence, split luciferase, SaOS-2, uHTS; Protein Mdm4 (Homo sapiens) + E3 ubiquitin-protein ligase Mdm2 (Homo sapiens), …; SaOS-2 split-luciferase Mdm2/MdmX complementation; inhibition, % at 8 µM; actives 3% (n = 330,000);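 active means inhibition of at least 50% at 8 µM in the primary screen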
Target sequence (O15151 whole entry, looked up): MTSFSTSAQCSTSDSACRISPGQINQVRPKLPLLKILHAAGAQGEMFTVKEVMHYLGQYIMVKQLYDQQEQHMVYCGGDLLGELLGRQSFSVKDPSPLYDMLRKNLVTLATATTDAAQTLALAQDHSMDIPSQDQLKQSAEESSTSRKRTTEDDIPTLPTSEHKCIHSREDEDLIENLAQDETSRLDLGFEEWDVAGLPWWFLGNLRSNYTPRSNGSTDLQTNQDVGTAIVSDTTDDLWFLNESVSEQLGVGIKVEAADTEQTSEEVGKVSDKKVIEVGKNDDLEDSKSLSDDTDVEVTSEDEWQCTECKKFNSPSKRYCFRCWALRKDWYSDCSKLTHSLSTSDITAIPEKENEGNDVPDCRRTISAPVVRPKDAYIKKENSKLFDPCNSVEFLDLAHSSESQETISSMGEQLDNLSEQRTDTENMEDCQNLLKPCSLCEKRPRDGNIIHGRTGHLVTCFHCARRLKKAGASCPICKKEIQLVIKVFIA
Target sequence (Q00987 whole entry, looked up): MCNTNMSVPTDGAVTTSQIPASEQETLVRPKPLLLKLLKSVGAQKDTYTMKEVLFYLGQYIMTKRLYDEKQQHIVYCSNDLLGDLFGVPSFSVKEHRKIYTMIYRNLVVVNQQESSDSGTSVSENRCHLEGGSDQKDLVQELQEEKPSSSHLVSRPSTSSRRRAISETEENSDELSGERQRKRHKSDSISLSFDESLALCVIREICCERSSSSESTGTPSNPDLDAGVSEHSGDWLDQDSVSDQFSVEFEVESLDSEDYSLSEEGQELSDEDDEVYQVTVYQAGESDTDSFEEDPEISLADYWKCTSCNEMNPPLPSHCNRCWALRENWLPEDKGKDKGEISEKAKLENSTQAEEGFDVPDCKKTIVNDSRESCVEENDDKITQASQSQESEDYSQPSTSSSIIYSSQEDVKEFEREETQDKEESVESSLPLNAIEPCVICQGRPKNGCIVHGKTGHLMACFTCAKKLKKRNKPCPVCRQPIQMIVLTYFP
CSC inhib: cancer stem cell viability inhibitors, primary screen, luminescence; cancer stem cell-like cells viability; inhibition, % at 7.5 µM; actives 1.1% (n = 300,000); AID 2717, 2010; in the data active means inhibition above about 75%; inconclusive means no clear call, values can overlap the other calls; tested in HMLE shEcad cells
PP1 inh confirm: PP1 phosphatase inhibitors, confirmation, biochemical, fluorescence, OMFP substrate, triplicate | shares compounds with PP1 inh | purified PP1alpha | inhibition, % at 6.7 µM | actives 52% (n = 1,900) | AID 2358, 2010;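 active means mean PP1 inhibition above a set limit taken from the earlier primary screen, cut at about 15% in these data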
PP5 counter: PP5 phosphatase inhibition by PP1 hits, confirmation, counter-screen for PP1 inhibitor project, biochemical, fluorescence, triplicate; AID 2360, 2010; purified PP5c, OMFP fluorescence; actives 4% (n = 1,900); inhibition, % at 6.7 µM; shares compounds with PP1 inh;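 active means mean PP5 inhibition over triplicate wells above about 9.5% taken from the earlier PP1 screen, limit read from the data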
Starred values were filed as active, the others as inactive; ? = inconclusive; · = not tested or not shown. Only some compounds are listed: those with a hit (about 4.9% of all), similar ones and a draw of the others.

SMILES	Beta apoptosis	PP1 inh	PP5 inh	Calb FLC	Mdm2-MdmX inh	CSC inhib	PP1 inh confirm	PP5 counter
COC(=O)c1ccc(COc2ccccc2/C=C(\C#N)C(=O)Nc2ccc(C)cc2C)cc1	9.7	-0.5	0.3	-2.3	2.2	21.6	·	·
Cc1cccc(OCC(=O)NCCCNC(=O)c2ccco2)c1	·	-9.2	-9.2	-3.5	-3.0	13.3	·	·
Cc1nc2ccc(NC(=S)NC3CCCCC3)cc2nc1C	2.7	-0.8	2.4	54.8	-24.5	·	·	·
CCCCc1ccc(-c2nc(NC(=O)C3C4CCC(O4)C3C(=O)O)sc2C)cc1 (stereo not drawn)	-2.9	74.9*	75.2*	4.6	4.0	1.6	34.8*	40.3*
COc1ccc2c3c(cccc13)C(=O)N(O)C2=O	-0.2	25.7*	-0.4	-9.2	·	6.5	41.9*	-3.5
COc1cccc(NC(=O)c2cc(-c3ccco3)nc3ccccc23)c1	-3.3	17.9*	0.3	-0.3	14.1	7.5	3.1	0.2
CCc1cc(=O)oc2cc(C)c(CN3CCCC3)c(O)c12	3.7	22.3*	0.1	-16.5	-6.4	6.3	1.7	-2.4
CCCc1[nH]n(-c2nc3ccccc3s2)c(=O)c1C=NCCN1CCOCC1	-10.5	19.6*	2.0	-9.8	-6.7	·	-1.2	0.6
c1ccc(CNc2c3c(nc4ncnn24)CCC3)cc1	-9.4	-3.9	1.7	4.9	17.9	-8.9	·	·
Cc1cc(C(=O)Nc2sc3c(c2C#N)CCC(C)C3)no1 (stereo not drawn)	4.2	-3.3	-0.2	-0.9	-64.1	46.7	·	·
COc1ccc(/C=C/C(=O)c2cc(F)ccc2OC(=O)c2ccc(OC)c(OC)c2)cc1OC	2.0	-1.5	2.2	25.8	23.5	3.3	·	·
O=C(NCCCCc1ccccc1)C12CN(Cc3ccccc3)CC1C(c1cccc([N+](=O)[O-])c1)=NO2 (stereo not drawn)	3.4	23.8*	2.0	-4.2	-15.8	2.8	6.8	0.2
COC(=O)C1=C(CSc2nc3c(cc2C#N)CN(C)CC3)OC(N)=C(C#N)C1c1ccc(F)cc1 (stereo not drawn)	-9.3	18.5*	4.6	19.4	25.5	-2.9	4.7	5.1
O=C1C(Cc2ccccc2)Nc2ncnc(N3CCc4ccccc4C3)c2N1Cc1ccc(Br)cc1 (stereo not drawn)	3.4	19.9*	2.2	9.0	4.0	51.1	14.7	-0.7
Cc1cc(-c2csc(N)n2)c(C)n1CCc1ccccc1	-3.7	21.3*	-0.2	-3.3	16.5	-3.5	19.5*	-0.9
O=C(O)c1ccc(N/N=C/c2ccc(-c3cc(Cl)ccc3Cl)o2)cc1	-7.6	17.9*	-1.4	7.2	-22.9	15.2	19.0*	-2.7
O=C1CC(=O)N(Cc2ccco2)C(=O)N1	-4.4	58.0*	2.3	-3.2	18.5	-8.1	0.9	1.2
C=CCC1(N(C(C)=O)c2ccccc2C)CCCCC1	-5.1	-2.5	2.2	-3.2	-0.7	-11.5	·	·
CCOC(=O)c1ccc(/C=C2/C=C(c3ccccc3)N(c3ccc(Cl)c(C(=O)O)c3)C2=O)cc1	-7.1	20.2*	4.6	24.5	2.7	44.9	13.0	-1.8
Cc1ccccc1N(C(=O)c1snc(C(N)=O)c1N)C(C(=O)NCc1ccccc1)c1ccc(O)cc1 (stereo not drawn)	6.5	0.1	-0.2	-7.8	-23.8	4.4	·	·
CCOC(=O)c1cc(-c2ccccc2)sc1NC(=O)CN1C(=O)NC(CC)(c2ccccc2)C1=O (stereo not drawn)	-1.8	17.8*	2.5	-1.4	45.7	3.9	9.9	-4.7
O=[N+]([O-])c1ccc(N2CCN(S(=O)(=O)c3ccc(Cl)cc3)CC2)cc1NCc1cccnc1	-7.2	19.4*	-0.6	8.3	17.4	2.6	16.0*	-1.4
O=C(CNC(=O)C1COc2ccccc2O1)N/N=C\c1cccc(O)c1 (stereo not drawn)	-0.9	0.0	0.2	7.7	10.4	5.4	·	·
COc1ccc(C(=O)NCC(=O)N2CCN(c3ncccn3)CC2)cc1OC	-1.7	2.5	1.8	·	18.0	-15.2	·	·
Cc1nnc(SCC(=O)Nc2nsc(-c3ccccc3)n2)s1	-12.6	0.4	0.1	3.3	-17.2	·	·	·
SMILES	Beta apoptosis	PP1 inh	PP5 inh	Calb FLC	Mdm2-MdmX inh	CSC inhib	PP1 inh confirm	PP5 counter
CNC(=O)/C(C#N)=C/c1ccc(-c2ccc(Cl)cc2)o1	15.4	20.1*	4.3	?	-15.6	-10.2	15.8*	-3.4
Cn1c2ccccc2c2cc(/C=N/NC(=O)c3ccc(O)cc3O)ccc21	12.4	-4.0	4.5	-2.1	2.0	9.7	·	·
Cc1ccc(NC(=O)CN(C)C(=O)c2cc(-c3ccco3)nc3ccccc23)cc1	0.8	28.5*	1.1	3.1	13.1	·	0.2	-0.8
N#CCC(=O)N/N=C/c1ccc(N2N=C(c3ccccc3)CC2c2ccccc2)cc1 (stereo not drawn)	-4.2	24.7*	7.7	-16.9	31.5	·	17.4*	-0.1
C=CCOc1ccc(/C=N/NC(=O)CN2CCCCC2)cc1OC	-11.0	-8.5	-1.0	2.3	19.4	-3.8	·	·
CCCOc1ccc(C2C(C(=O)c3cc4ccccc4o3)=C(O)C(=O)N2c2cc(C)on2)cc1 (stereo not drawn)	7.7	27.4*	0.7	-9.2	27.3	-3.6	34.4*	1.5
O=C(COc1ccc(/C=N/NC(=O)c2ccc(O)cc2)cc1)Nc1cccc([N+](=O)[O-])c1	-2.7	26.7*	0.1	2.8	5.0	-2.7	25.8*	-2.4
CC(C)=NNC(=O)c1c(O)c2ccccc2[nH]c1=O	-4.4	20.6*	-2.0	-0.5	15.3	10.4	8.6	-1.7
C#CCOCCOCCOCCNc1nc(N2CCN(C(=O)CCCCCCCCCCNC(=O)[C@H](CO)n3cc(CCCSC)nn3)CC2)nc(N2CCN(C(=O)CCCCCCCCCCNC(=O)[C@H](CCCCN)n3cc(CCO)nn3)CC2)n1	2.0	·	·	·	-10.2	-6.2	·	·
CCOC(=O)CC1(NC(=O)C2CCC(=O)N(CCc3ccccc3)C2)CCCCC1 (stereo not drawn)	-5.0	20.2*	-0.6	-5.2	-1.0	-9.8	0.0	2.1
COc1ccc(/C=C(/NC(=O)c2ccccc2)C(=O)N2CCCC2)cc1	-6.9	10.1	1.9	0.9	6.3	·	·	·
Nc1c(C(=O)CSc2ncccn2)c(=O)[nH]c(=O)n1C1CC1	-8.0	-2.3	-0.3	·	-5.3	·	·	·
